ALDH1A1 block – blocks purified human ALDH1A1 activity | Purified ALDH1A1, NADH fluorescence, propionaldehyde substrate | Potency, µM (series often up to 75.3 µM), for the others: top-dose activity, negative = inhibition, hits mostly inhibitors | hit rate 7.3% among 220,000; active = well fitted inhibition curve with a large enough effect, not every such curve was filed as active; inconclusive = small, poorly fitted or top-dose-only effect, or another doubt; inactive = no such curve, though single readings can be large or run the other way;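 note: plate controls were no enzyme wells and a reference inhibitor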
Sfp inh – inhibitors of Bacillus subtilis Sfp phosphopantetheinyl transferase; Biochemical Sfp PPTase activity, qHTS; Potency, µM, for the others: largest response in the series, negative = inhibition, most hits filed as inhibitors; hit rate 3.5% among 310,000;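 note: the enzyme is Sfp with the accession as filed and its product quenches rhodamine fluorescence; 0% = enzyme reaction without inhibitor and -100% = no enzyme wells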
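Fluorescence-quenching assay with 15 nM Sfp, 5 uM rhodamine-CoA and 12.5 uM BHQ-2-labelled ybbR peptide in pH 7.6 Hepes/MgCl2 buffer. Enzyme was pre-incubated with compound for 15 min at room temperature. Rate was taken from the 30-min fluorescence change (525/598 nm).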
Gal4-VP16 FLuc – Gal4-VP16 reporter inhibition counter-screen; hit rate 3.5% among 310,000; AID 2546; Potency, µM (top dose mostly 53.6 µM), for the others: top-dose activity, negative = inhibition, hits mostly inhibitors; Drosophila S2 Gal4-VP16 UAS-luciferase, luminescence, 20 h;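 note: Gal4-VP16 expression switched on by copper sulfate through the metallothionein promoter; nearly all actives have a fitted effect of over 50% in size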
RORgamma inh – blocks mouse ROR gamma transcriptional activity | P51450 | hit rate 5.4% among 310,000 | Potency, µM (doses to about 53.6 µM), for inactives: at the highest dose activity change, negative = inhibition, actives largely listed as inhibitors | Drosophila S2 Gal4-RORgamma UAS-luciferase reporter, 20 h | AID 2551; note: nearly all actives have a fitted effect of over 60% in size
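Stable Schneider cell line, Gal4 DNA-binding domain fused to ROR gamma, UAS-luciferase. Cmpd 1 hr RT → CuSO4 700 uM final → 20 hr RT → luciferase reagent 10 min → luminescence.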
PLK1 PBD inh – inhibitors of human PLK1 polo-box domain binding; P53350; hit rate 2.8% among 360,000; Plk1 PBD binding of FITC phosphopeptide, fluorescence polarization; Potency, µM, for the others: max response, negative = inhibition, hits mostly inhibitors; note: series mostly up to about 57 µM; nearly all actives have a fitted effect of over 65% in size
Target sequence (P53350 whole entry, looked up, the tested form may be a part): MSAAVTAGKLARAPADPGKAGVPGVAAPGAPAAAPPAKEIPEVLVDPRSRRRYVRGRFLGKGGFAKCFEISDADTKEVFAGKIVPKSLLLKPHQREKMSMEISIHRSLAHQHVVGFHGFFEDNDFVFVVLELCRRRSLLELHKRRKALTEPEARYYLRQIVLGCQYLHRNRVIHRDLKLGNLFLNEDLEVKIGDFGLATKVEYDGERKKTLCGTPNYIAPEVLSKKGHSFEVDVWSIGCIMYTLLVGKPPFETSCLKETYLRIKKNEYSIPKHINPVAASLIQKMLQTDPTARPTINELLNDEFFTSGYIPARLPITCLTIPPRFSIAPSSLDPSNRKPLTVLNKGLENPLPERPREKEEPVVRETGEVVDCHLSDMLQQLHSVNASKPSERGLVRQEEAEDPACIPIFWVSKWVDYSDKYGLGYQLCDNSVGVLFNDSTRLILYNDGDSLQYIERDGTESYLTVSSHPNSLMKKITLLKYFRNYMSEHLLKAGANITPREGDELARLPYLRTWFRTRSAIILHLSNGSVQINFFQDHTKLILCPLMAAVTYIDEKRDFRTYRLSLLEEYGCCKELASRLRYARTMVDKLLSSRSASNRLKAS
Starred values were filed as active, the others as inactive; [ ] = another dose, or the depositor's remark. Shown are actives, neighbours in structure and some others; about 12% of the full set was active somewhere. Unless noted, calls come from the whole dose curve; as a rule, active = well fitted curve in the direction sought with a large enough effect; inconclusive = small, poorly fitted or top-dose-only effect, or another doubt; inactive = no such curve, though single readings can be large; an effect the other way counts as inactive or inconclusive. Unless noted, % is set by controls: 0 for no effect and ±100 for the full control effect; potency is the fitted concentration of half-maximal effect.

`C=C[C@@]1(C)C[C@H](OC(=O)CSC(C)(C)CNC(=O)[C@@H](N)C(C)C)[C@@]2(C)C(C)CC[C@@]3(CCC(=O)[C@@H]32)[C@H](C)[C@H]1O` (stereo partly drawn) gave Sfp inh -9.5%, Gal4-VP16 FLuc -3.0% and RORgamma inh -1.1%.
COC(=O)[C@@]1(Cc2ccc(OC)cc2)[C@H]2c3cc(C(=O)N4CCCC4)n(CCc4ccc(O)c(OC)c4)c3C[C@H]2CN1C(=O)c1ccccc1 was read as ALDH1A1 block -0.4%, Sfp inh 0.7%, Gal4-VP16 FLuc -1.6% and RORgamma inh 42.2%.
Cc1ccc(S(=O)(=O)/C=C\C#N)cc1 was read as ALDH1A1 block 0.0112µM*, Sfp inh 44.7µM*, Gal4-VP16 FLuc 0.562µM* and RORgamma inh 0.631µM*.
`O=C(c1ccco1)N(Cc1ccccc1)c1cccc([N+](=O)[O-])c1` gave ALDH1A1 block 20µM*, Sfp inh 0.0%, Gal4-VP16 FLuc -19.6%, RORgamma inh -11.4% and PLK1 PBD inh -5.5%.
Screening COCCNC(=S)N(CCc1c(C)[nH]c2ccc(Cl)cc12)Cc1cccs1 returned ALDH1A1 block inconclusive, Sfp inh 19.8%, Gal4-VP16 FLuc inconclusive, RORgamma inh inconclusive and PLK1 PBD inh -5.0%.
Screening CC1(C(=O)NCc2cccc3ccccc23)CCN1Cc1ccccc1OC(F)F (stereo not drawn) returned PLK1 PBD inh 1.1%.
For c1ccc2c(NCCN3CCOCC3)nc(-c3ccoc3)nc2c1 the results were ALDH1A1 block 3.1%, Sfp inh 0.2%, Gal4-VP16 FLuc 1.2% and RORgamma inh 7.1%.
C(=N\Nc1nc(-c2ccccc2)cs1)/c1cccs1 was read as ALDH1A1 block -16.9%, Sfp inh 8.91µM*, Gal4-VP16 FLuc 3.4%, RORgamma inh -25.1% and PLK1 PBD inh 29.9µM*.
`Cc1cc(C)c2cc(CN(CCN3CCCC3)C(=O)Nc3ccc(F)cc3)c(=O)[nH]c2c1` gave ALDH1A1 block inconclusive, Sfp inh 8.6%, Gal4-VP16 FLuc -17.8%, RORgamma inh -4.8% and PLK1 PBD inh -8.3%.
`CCOC(=O)N1CCN(C(=O)CN(C2CCCCC2)S(=O)(=O)c2ccc(C)cc2)CC1` gave ALDH1A1 block 7.08µM*, Sfp inh 21.0%, Gal4-VP16 FLuc 4.3%, RORgamma inh -11.5% and PLK1 PBD inh -1.9%.
For C=CCCCC the results were ALDH1A1 block 22.4%, Gal4-VP16 FLuc 6.4% and RORgamma inh 4.1%.
For Cc1ccc(OCC(=O)NC(=S)Nc2ccccn2)c(Br)c1 the results were Sfp inh 6.4%, Gal4-VP16 FLuc 11.2µM*, RORgamma inh 10µM* and PLK1 PBD inh 4.8%.
COC(=O)c1ccc(=O)c2nc3/c(=C/O)c(O)cc(=O)c3[nH]c12 was read as Sfp inh inconclusive, Gal4-VP16 FLuc -11.4%, RORgamma inh 11.2% and PLK1 PBD inh 18.9µM*.
For S=c1[nH]nc(CSCc2ccccc2Cl)n1-c1ccccc1 the results were ALDH1A1 block 4.47µM*, Sfp inh -6.5%, Gal4-VP16 FLuc 6.31µM*, RORgamma inh 1µM* and PLK1 PBD inh -5.6%.
Screening Cc1cc(/C=N\NC(=O)CC(=O)NC2CCCCC2)c(C)n1-c1cccc(Cl)c1Cl returned ALDH1A1 block inconclusive, Sfp inh 4.4%, Gal4-VP16 FLuc -20.1%, RORgamma inh -5.8% and PLK1 PBD inh -14.9%.
Screening O=C(CCl)N=c1sccn1Cc1cccc2ccccc12 returned ALDH1A1 block 20µM*, Sfp inh -8.7%, Gal4-VP16 FLuc inconclusive, RORgamma inh inconclusive and PLK1 PBD inh -14.3%.
N#Cc1c(NC(=S)NC(=O)c2ccccc2)sc2c1CCCC2 was read as ALDH1A1 block 3.16µM*, Sfp inh inconclusive, Gal4-VP16 FLuc 10µM*, RORgamma inh 6.31µM* and PLK1 PBD inh inconclusive.
`CCCOc1ccc(Cc2nn3c(=O)/c(=C/c4ccco4)sc3nc2=O)cc1` gave ALDH1A1 block 2.1%, Sfp inh 50.1µM*, Gal4-VP16 FLuc -9.5%, RORgamma inh 0.4% and PLK1 PBD inh -10.9%.
`Cc1ccc(O)c(C(=O)c2cnn(C(=O)Cc3csc(C)n3)c2)c1` gave ALDH1A1 block 1.12µM*, Sfp inh 9.4%, Gal4-VP16 FLuc -4.5%, RORgamma inh inconclusive and PLK1 PBD inh -23.8%.
`COC(=O)C/C=C\[C@H](C)[C@@H](OC)c1ccccc1Br` gave ALDH1A1 block -4.3%[13.5 µM], Sfp inh -5.8%, Gal4-VP16 FLuc -3.0%[10 µM] and RORgamma inh -2.0%[10 µM].
Screening CC1(C(=O)NS(=O)(=O)c2cccc(OC(F)F)c2)CCN1C(=O)c1cccc(F)c1 (stereo not drawn) returned PLK1 PBD inh -9.1%.
CCN(CC)CCNc1nc(-c2ccco2)c2c(c1C#N)CC(C)(C)OC2 was read as ALDH1A1 block inconclusive, Sfp inh 4.6%, Gal4-VP16 FLuc -9.0%, RORgamma inh 5.7% and PLK1 PBD inh -5.2%.
For COc1ccc(N2C(=O)CC(N3CCCC4CCCCC43)C2=O)cc1 (stereo not drawn) the results were ALDH1A1 block 8.91µM*, Sfp inh -4.2%, Gal4-VP16 FLuc 1.2%, RORgamma inh inconclusive and PLK1 PBD inh -9.3%.
COc1ccc(N=C2NC(=O)/C(=C/c3ccco3)S2)cc1 was read as Sfp inh inconclusive, Gal4-VP16 FLuc inconclusive, RORgamma inh -20.4% and PLK1 PBD inh -9.6%.
`Cc1ccccc1S(=O)(=O)N1C(c2ccc(Cl)cc2)CC=C(C(=O)O)C1c1cccc(Cl)c1` (stereo not drawn) gave PLK1 PBD inh 26.7µM*.
`O=C1C2C3C=CC(CC3)C2C(=O)N1c1ccc(Br)cc1[N+](=O)[O-]` (stereo not drawn) gave Sfp inh 16.9%, Gal4-VP16 FLuc -2.4%, RORgamma inh 10.8% and PLK1 PBD inh -7.1%.
Screening COC(=O)[C@H](Cc1ccccc1)NC(=O)c1cc(COc2c(F)cccc2F)on1 returned Sfp inh 12.1%, Gal4-VP16 FLuc 8.7%, RORgamma inh -38.2% and PLK1 PBD inh 29.9µM*.
For CCN(Cc1ccccc1)c1ccc(N=Nc2nn(C)c(C)c2[N+](=O)[O-])cc1 the results were ALDH1A1 block -6.0%, Sfp inh -6.2%, Gal4-VP16 FLuc inconclusive, RORgamma inh inconclusive and PLK1 PBD inh 0.4%.
`COc1ccc(C2CC(c3ccc(Cl)cc3Cl)Nc3nc(N)nn32)cc1` (stereo not drawn) gave ALDH1A1 block inconclusive, Sfp inh -3.4%, Gal4-VP16 FLuc 4.47µM*, RORgamma inh 5.62µM* and PLK1 PBD inh -8.5%.
O=C1CC(N2CCN(c3ccccc3)CC2)C(=O)N1c1ccc(Cl)cc1 (stereo not drawn) was read as Sfp inh 23.6%, Gal4-VP16 FLuc 3.7%, RORgamma inh 16.3% and PLK1 PBD inh 2.2%.
`Cc1ccc(/C(O)=C/c2nc3ccccc3oc2=O)cc1` gave Sfp inh inconclusive, Gal4-VP16 FLuc -13.2%, RORgamma inh -13.1% and PLK1 PBD inh 35.8%.
For O=C(NCCOc1nc(N2CCOCC2)nc(N2CCOCC2)n1)Nc1ccccc1 the results were ALDH1A1 block 4.2%, Sfp inh 11.5%, Gal4-VP16 FLuc -3.5%, RORgamma inh -0.6% and PLK1 PBD inh -12.0%.

Screening data from PubChem.
